The results in this text go back to PubChem BioAssay (EPA / NIEHS).

For experiment [1], the target named is human Vitamin D Receptor (VDR), VDR (gene 7421) (UniProt P11473). The experiment is described as follows: ATG_VDR_TRANS: Attagene TRANS-FACTORIAL HepG2 Assay for human Vitamin D Receptor (VDR) (AID 2283022; active = hit-call score of the fitted dose curve at least 0.9, where 1 is the maximum). In short, it runs like this:
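Transactivation by an exogenous VDR-Gal4 chimera in transiently transfected HepG2 cells was measured as reporter transcript level 24 hours after chemical treatment. RT-PCR products were analysed by capillary electrophoresis and fitted in the positive direction relative to DMSO.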

Experiment [2] deals with human Retinoid X Receptor beta (RXRb), RXRB (gene 6257) (UniProt P28702). The experiment can be described thus: ATG_RXRb_TRANS: Attagene TRANS-FACTORIAL HepG2 Assay for human Retinoid X Receptor beta (RXRb) (AID 2283013; active = hit-call score of the fitted dose curve at least 0.9, where 1 is the maximum). In short, it runs like this: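 HepG2 cells transiently transfected with multiplexed reporter units driven by GAL4-UAS and exogenous chimeric NR-Gal4 proteins; treated 24 h. Reporter mRNA measured by RT-PCR, 6-FAM labelling and capillary electrophoresis; gain-of-signal fitted versus DMSO baseline.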

Read-out in experiment [3]: E-selectin (Homo sapiens) (UniProt P16581)
The experiment is described as follows: BSK_3C_Eselectin: BioMAP Diversity Plus: 3C Assay for Eselectin Biomarker Activity (AID 2283015).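 As to outcome: cell surface E-selectin protein quantified by ELISA 24 h after dosing.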 The settings on record: primary human endothelial cells (HUVEC); actives raise or lower the signal. Summed up:
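E-selectin ELISA readout, fitted bidirectionally relative to DMSO, taken 24 h post-dosing in HUVEC cultures of the 3C system. Overt cytotoxicity tracked with sulforhodamine B staining of parallel wells.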

Read-out in experiment [4]: Interleukin-1 alpha (IL1a), IL1A (gene 3552)
The experiment can be described thus: BSK_BE3C_IL1a: BioMAP Diversity Plus: BE3C Assay for Interleukin-1 alpha (IL1a) Biomarker Activity (AID 2283016). The conditions noted are these: primary human bronchial epithelial cells; actives raise or lower the signal. In short, it runs like this: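 Human primary bronchial epithelial cells (BE3C system) were dosed with compound and IL-1a measured by ELISA 24 h later. Activity was fitted bidirectionally against DMSO baseline; cytotoxicity was tracked in parallel cultures by SRB total-protein staining.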

Read-out in experiment [5]: Monocyte Chemoattractant Protein-1 (MCP1), CCL2 (gene 6347)
The experiment can be described thus: BSK_4H_MCP1: BioMAP Diversity Plus: 4H Assay for Monocyte Chemoattractant Protein-1 (MCP1) Biomarker Activity (AID 2283018). The settings on record: primary human endothelial cells (HUVEC); actives raise or lower the signal. In short, it runs like this: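 Human umbilical vein endothelial cells (4H system) dosed with chemical; MCP-1 measured by ELISA 24 h after dosing. Bidirectional curve fitting against DMSO negative control as baseline; parallel SRB total-protein staining tracks overt cytotoxicity.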

Read-out in experiment [6]: Human Leukocyte Antigen - DR isotype (HLADR), HLA-DRA (gene 3122)
The experiment can be described thus: BSK_3C_HLADR: BioMAP Diversity Plus: 3C Assay for Human Leukocyte Antigen - DR isotype (HLADR) Biomarker Activity (AID 2283019).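 As to outcome: ELISA of cell-surface HLA-DR on HUVEC 24 h after dosing.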 The conditions noted are these: primary human endothelial cells (HUVEC); actives raise or lower the signal. Summed up: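 Bidirectional fitting against DMSO was applied to the HLA-DR ELISA signal from human umbilical vein endothelial cells, 24 h post-dose. Cytotoxicity came from parallel SRB total-protein staining; 3C proliferation was counted by SRB at 48 h.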

Read-out in experiment [7]: Interleukin-8 (IL8), CXCL8 (gene 3576)
The experiment can be described thus: BSK_3C_IL8: BioMAP Diversity Plus: 3C Assay for Interleukin-8 (IL8) Biomarker Activity (AID 2283020). The settings on record: primary human endothelial cells (HUVEC); actives raise or lower the signal. In short, it runs like this:
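Primary human umbilical vein endothelial cells (3C system) were exposed to test chemical for 24 h, then IL-8 was quantified by ELISA. Responses were fitted bidirectionally against DMSO vehicle as baseline.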

Read-out in experiment [8]: Monokine induced gamma interferon (MIG), CXCL9 (gene 4283)
The experiment can be described thus: BSK_3C_MIG: BioMAP Diversity Plus: 3C Assay for Monokine induced gamma interferon (MIG) Biomarker Activity (AID 2283021).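 As to AC50: MIG protein level measured by immunoassay in the treated endothelial cultures.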 The settings on record: primary human endothelial cells (HUVEC); actives raise or lower the signal. In short, it runs like this: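 Primary human umbilical vein endothelial cells in the 3C system were exposed to chemical for 24 h, after which MIG was quantified by ELISA. Activity was fitted bidirectionally against DMSO as negative control and baseline.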

A short description of experiment [9]: BSK_3C_SRB: Viability Assessment in the BioMAP Diversity Plus: 3C Assay (AID 2283023).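 Also: fitted both ways against DMSO so a hit may be signal rise or drop.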 The settings on record: primary human endothelial cells (HUVEC). Summed up:
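Cytotoxicity readout in parallel HUVEC 3C cultures: after 24 h compound exposure, cells fixed with 10% TCA, stained with 0.1% SRB and read at 560 nm. Gain or loss relative to DMSO fitted.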

Read-out in experiment [10]: Matrix Metallopeptidase 1 (MMP1), MMP1 (gene 4312)
The experiment can be described thus: BSK_BE3C_MMP1: BioMAP Diversity Plus: BE3C Assay for Matrix Metallopeptidase 1 (MMP1) Biomarker Activity (AID 2283024). The settings on record: primary human bronchial epithelial cells; actives raise or lower the signal. In short, it runs like this: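 Primary human bronchial epithelial cells were dosed with test chemicals, and MMP1 levels were measured by ELISA 24 h later. Data were fitted bidirectionally against DMSO as the negative control and activity baseline.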

Experiment [11] is described as follows: BSK_3C_Vis: BioMAP Diversity Plus: 3C Assay for Morphology Visualization (AID 2283025).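 Also: fitted both ways so gain or loss versus DMSO counts.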 The settings on record: primary human endothelial cells (HUVEC). In short, it runs like this:
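Human umbilical vein endothelial cells in the 3C system were imaged by light microscopy 24 h after chemical dosing to record cell morphology. Activity was fitted bidirectionally against DMSO as negative control and baseline; the endpoint serves as a background control.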

The nature of experiment [12]: BSK_4H_SRB: Viability Assessment in the BioMAP Diversity Plus: 4H Assay (AID 2283027).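 Also: cells exposed to compound for 24 h before staining.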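 As to AC50: curves fitted both ways versus DMSO so AC50 may be loss or gain.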 The settings on record: primary human endothelial cells (HUVEC). Summed up:
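Human umbilical vein endothelial cells were dosed with chemical and, after 24 h, fixed with 10% TCA, stained with 0.1% sulforhodamine B, and read at 560 nm to give total protein as a cytotoxicity measure. Bidirectional fitting relative to DMSO control.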

Experiment [13] in a line: BSK_BE3C_SRB: Viability Assessment in the BioMAP Diversity Plus: BE3C Assay (AID 2283028).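 As to AC50: fitted both ways so AC50 may mark signal gain or loss versus DMSO.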 The settings on record: primary human bronchial epithelial cells. In short, it runs like this: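 Cytotoxicity read-out: SRB (0.1%) staining of TCA-fixed (10%) human lung bronchial epithelial cells, absorbance 560 nm, 24 h post-dosing. Curves fitted both directions relative to DMSO.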

Read-out in experiment [14]: Thrombomodulin, THBD (gene 7056)
The experiment can be described thus: BSK_3C_Thrombomodulin: BioMAP Diversity Plus: 3C Assay for Thrombomodulin Biomarker Activity (AID 2283029). The settings on record: primary human endothelial cells (HUVEC); actives raise or lower the signal. In short, it runs like this:
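Primary human umbilical vein endothelial cells (3C system) were exposed to chemical for 24 h, then thrombomodulin levels were measured by ELISA. Activity was fitted bidirectionally against the DMSO negative control as baseline.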

The target of experiment [15] is Retinoic acid receptor RXR-alpha (Homo sapiens) (UniProt P19793). The experiment is described as follows: ATG_RXRa_TRANS: Attagene TRANS-FACTORIAL HepG2 Assay for human Retinoid X Receptor alpha (RXRa) (AID 2283012; active = hit-call score of the fitted dose curve at least 0.9, where 1 is the maximum). In short, it runs like this:
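HepG2 cells transiently transfected with multiplexed GAL4-UAS reporter units and chimeric NR-GAL4 fusions, dosed 24 h. Reporter mRNA measured by RT-PCR, FAM labelling, HpaI digestion and capillary electrophoresis; gain-of-signal fitted relative to DMSO baseline.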

Read-out in experiment [16]: Monocyte Chemoattractant Protein-1 (MCP1), CCL2 (gene 6347)
The experiment can be described thus: BSK_3C_MCP1: BioMAP Diversity Plus: 3C Assay for Monocyte Chemoattractant Protein-1 (MCP1) Biomarker Activity (AID 2283017). The settings on record: primary human endothelial cells (HUVEC); actives raise or lower the signal. Summed up:
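MCP-1 was measured by ELISA 24 h after dosing in primary HUVEC 3C cultures and fitted in both directions relative to DMSO; cytotoxicity was checked by SRB total-protein staining in parallel wells.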

Read-out in experiment [17]: Pselectin, SELP (gene 6403)
The experiment is described as follows: BSK_4H_Pselectin: BioMAP Diversity Plus: 4H Assay for Pselectin Biomarker Activity (AID 2283026). The settings on record: primary human endothelial cells (HUVEC); actives raise or lower the signal. In short, it runs like this: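 Primary human umbilical vein endothelial cells were exposed to test chemical for 24 h, then cell-surface P-selectin was quantified by ELISA. Activity was fitted bidirectionally against DMSO as negative control and baseline.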

Inconclusive results are not listed. Where a structure was tested more than once in an assay, its records may differ in their call. The source made the active and inactive calls. The calls were made as follows, unless noted: active = hit-call score of the fitted dose curve at least 0.9, where 1 is the maximum; inactive = score below 0.9.

Retinoic acid receptor RXR-alpha (Homo sapiens), sequence (P19793 whole entry, looked up, the tested form may be a part): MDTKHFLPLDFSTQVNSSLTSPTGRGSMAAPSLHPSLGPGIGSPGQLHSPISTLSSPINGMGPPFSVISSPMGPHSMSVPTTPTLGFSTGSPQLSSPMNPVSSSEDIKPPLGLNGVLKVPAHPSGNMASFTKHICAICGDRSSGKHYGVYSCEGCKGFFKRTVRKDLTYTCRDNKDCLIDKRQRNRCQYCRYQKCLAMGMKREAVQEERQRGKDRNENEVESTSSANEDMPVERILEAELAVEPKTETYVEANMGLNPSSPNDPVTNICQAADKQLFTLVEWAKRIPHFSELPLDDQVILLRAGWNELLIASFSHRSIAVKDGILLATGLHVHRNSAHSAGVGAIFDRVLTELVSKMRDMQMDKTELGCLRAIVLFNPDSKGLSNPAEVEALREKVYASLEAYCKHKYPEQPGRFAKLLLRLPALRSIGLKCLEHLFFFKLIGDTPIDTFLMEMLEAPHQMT
human Retinoid X Receptor beta (RXRb), RXRB (gene 6257), sequence (P28702 whole entry, looked up, the tested form may be a part): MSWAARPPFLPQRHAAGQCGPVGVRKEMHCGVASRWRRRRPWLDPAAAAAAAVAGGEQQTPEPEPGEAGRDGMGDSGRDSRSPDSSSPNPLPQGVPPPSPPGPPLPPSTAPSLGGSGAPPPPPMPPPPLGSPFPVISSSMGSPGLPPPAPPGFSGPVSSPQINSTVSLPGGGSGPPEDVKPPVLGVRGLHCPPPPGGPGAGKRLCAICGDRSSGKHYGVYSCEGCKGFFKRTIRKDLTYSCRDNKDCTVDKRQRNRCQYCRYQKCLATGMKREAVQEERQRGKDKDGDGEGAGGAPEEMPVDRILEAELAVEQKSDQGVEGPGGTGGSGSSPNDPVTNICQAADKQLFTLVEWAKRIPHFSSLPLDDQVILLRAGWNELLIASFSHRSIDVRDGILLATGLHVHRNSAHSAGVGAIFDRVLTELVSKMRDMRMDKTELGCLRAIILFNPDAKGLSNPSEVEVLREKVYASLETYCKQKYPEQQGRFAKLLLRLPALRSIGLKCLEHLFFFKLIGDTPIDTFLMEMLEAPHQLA
E-selectin (Homo sapiens), sequence (P16581 whole entry, looked up): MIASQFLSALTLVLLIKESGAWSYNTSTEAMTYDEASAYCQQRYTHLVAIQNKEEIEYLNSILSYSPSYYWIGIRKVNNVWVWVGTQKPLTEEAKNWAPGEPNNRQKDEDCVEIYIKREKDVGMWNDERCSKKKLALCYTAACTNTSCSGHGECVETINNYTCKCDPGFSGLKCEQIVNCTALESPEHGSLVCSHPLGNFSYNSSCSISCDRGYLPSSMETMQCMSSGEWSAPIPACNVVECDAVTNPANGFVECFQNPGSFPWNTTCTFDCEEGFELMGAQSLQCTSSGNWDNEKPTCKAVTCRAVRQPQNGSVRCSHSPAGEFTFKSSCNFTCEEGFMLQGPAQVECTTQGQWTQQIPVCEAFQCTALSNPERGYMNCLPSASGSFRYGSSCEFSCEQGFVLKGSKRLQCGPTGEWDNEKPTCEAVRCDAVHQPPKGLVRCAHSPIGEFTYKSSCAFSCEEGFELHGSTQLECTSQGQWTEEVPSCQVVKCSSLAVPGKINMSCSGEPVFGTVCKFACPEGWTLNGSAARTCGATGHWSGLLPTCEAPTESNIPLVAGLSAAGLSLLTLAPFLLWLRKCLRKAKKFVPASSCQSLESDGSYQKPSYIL
human Vitamin D Receptor (VDR), VDR (gene 7421), sequence (P11473 whole entry, looked up, the tested form may be a part): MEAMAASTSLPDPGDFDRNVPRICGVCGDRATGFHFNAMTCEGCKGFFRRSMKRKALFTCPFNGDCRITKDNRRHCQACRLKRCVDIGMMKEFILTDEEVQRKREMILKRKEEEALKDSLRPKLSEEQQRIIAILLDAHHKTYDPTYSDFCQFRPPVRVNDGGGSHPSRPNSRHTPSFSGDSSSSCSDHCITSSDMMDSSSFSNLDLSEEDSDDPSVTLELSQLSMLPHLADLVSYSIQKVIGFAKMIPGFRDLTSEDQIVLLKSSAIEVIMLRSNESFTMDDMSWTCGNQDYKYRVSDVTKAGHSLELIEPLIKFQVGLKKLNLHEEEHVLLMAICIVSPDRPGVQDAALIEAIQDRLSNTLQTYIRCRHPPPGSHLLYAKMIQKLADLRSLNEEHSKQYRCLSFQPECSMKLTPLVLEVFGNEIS

For `CCN(CC)C1CCCCC1`, the outcome in experiment [1] was inactive.

For `CCCCOCCOP(=O)(OCCOCCCC)OCCOCCCC`, the AC50 in [2] was 24.8 µM (active); in [6] it was 12.8 µM (active); in experiment [11], 37.5 µM (active). In addition, the outcome in experiment [2], in [3], in experiment [4], in experiment [5], in experiment [7] and in experiment [8] was inactive. For the same molecule, the call in experiment [1], in experiment [9], in experiment [10], in experiment [12], in experiment [13] and in experiment [14] was inactive.

Turning to `CC(C)(C)N(NC(=O)c1ccc(Cl)cc1)C(=O)c1ccccc1`, the outcome in [2] and in [1] was inactive.

As for `Nc1ccc(Cl)cc1`, the outcome in experiment [15], in [3], in experiment [4], in experiment [16], in experiment [5] and in experiment [6] was inactive. In addition, the result in [7], in [8], in experiment [9], in experiment [10], in experiment [11] and in experiment [17] was inactive. Moreover, the result in experiment [12], in experiment [13] and in [14] was inactive.

In the case of `CCOP(=O)(O)C(N)=O`, the outcome in experiment [2] and in [1] was inactive.

For the molecule `CC(C)(C)c1ccccc1OP(=O)(Oc1ccccc1)Oc1ccccc1`, the outcome in experiment [15], in [4], in experiment [8], in experiment [1] and in [13] was inactive. Also, the half-maximal activity concentration (AC50) in experiment [3] is 7.83 µM (active); in experiment [5], 13.6 µM (active); in [6] it was 20 µM (active); in experiment [7] it was 20 µM (active); in experiment [9] it was 20 µM (active); in experiment [10], 5.01 µM (active). The AC50 in [11] was 20 µM (active); in [17], 20 µM (active); in experiment [12] it was 11.1 µM (active); in experiment [14] it was 20 µM (active).

As for `CC(C)Nc1ccc(Nc2ccccc2)cc1`, the result in experiment [15], in experiment [10] and in experiment [14] was inactive. Moreover, the AC50 in experiment [3] was 10.6 µM (active); in experiment [4] it was 6.48 µM (active); in experiment [16], 9.95 µM (active); in experiment [5] it was 6.18 µM (active); in [6], 4.45 µM (active); in experiment [7], 12.8 µM (active). The AC50 in experiment [8] is 20 µM (active); in experiment [9], 11 µM (active); in [11], 9.94 µM (active); in experiment [12] it was 9.88 µM (active); in experiment [13], 33.2 µM (active).

Regarding `CCN(CC)c1ccccc1`, the result in [3], in experiment [4], in experiment [5], in experiment [6], in [7] and in experiment [8] was inactive. Further, the call in experiment [1], in experiment [9], in experiment [10], in [11], in [17] and in [12] was inactive. Moreover, the outcome in experiment [13] and in [14] was inactive.

On to `c1ccc(OP(Oc2ccccc2)Oc2ccccc2)cc1`, for which the outcome in experiment [3], in experiment [4], in experiment [5], in experiment [6], in [7] and in [8] was inactive. The result in [9], in experiment [10], in experiment [11], in experiment [17], in experiment [12] and in [13] was inactive. In addition, the result in [14] was inactive.
